# Measured values published in the supplement of paper PMC7156485.
# Values joined by “and” are separate entries in the source; they are usually repeats but may differ in a detail not shown here. Equal values may be shown once.
# Legend:
# Details in all cases: concentration: 10 µM; 24 h
# HCC1569 [1] = test: cell number relative to DMSO (% of DMSO); higher = more cells (less growth inhibition / toxicity)
# Summary of the method: (§1)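 HCC1569 and TDF cells were seeded at 800 per well in 384-well plates in RPMI with 10% FBS and treated with compounds at 10 µM for 24 h at 37 °C, in triplicate. After fixation in 3.7% formaldehyde, cells were stained with a rabbit anti-H1.0 antibody, an AlexaFluor 647 secondary and DAPI, and six fields per well were imaged at ×10. H1.0 nuclear intensity or cell number is given as percent of the plate control, using the median of replicates, with HCC1569 values smoothed for positional effects.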
# TDF [2] = test: as above
# Summary of the method: as §1
# TDF [3] = test: H1.0 immunofluorescence intensity relative to DMSO (% of DMSO); higher = stronger H1.0 induction, active = 120 or more
# Summary of the method: as §1
# HCC1569 [4] = test: H1.0 immunofluorescence intensity relative to DMSO (% of DMSO); higher = stronger H1.0 induction, active = 140 or more
# Summary of the method: as §1
# 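Throughout, for H1.0 immunofluorescence intensity relative to DMSO: TDF is a line of transformed human dermal fibroblasts of mesenchymal origin.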
# 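Throughout, for cell number relative to DMSO: TDF denotes transformed human dermal fibroblasts of mesenchymal origin.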
SMILES,cell number (HCC1569 [1]),cell number (TDF [2]),H1.0 immunofluorescence intensity (TDF [3]),H1.0 immunofluorescence intensity (HCC1569 [4])
COc1cc(C(O)C(=O)O)ccc1O (centres undefined) [hydroxy(4-hydroxy-3-methoxyphenyl)acetic acid],99.7,99.1,94.8 (inactive),99.4 (inactive)
CC(Cc1ccc(O)c(O)c1)C(C)Cc1ccc(O)c(O)c1 (centres undefined),72.5 and 72.1,108 and 87.9,100 (inactive) and 95.2 (inactive),116 (inactive) and 122 (inactive)
"O=C1c2c(O)cc(O)cc2OC(c2ccc(O)c(O)c2)C1O (single isomer, unassigned; (+)) [(+)-Taxifolin]",99.5,83.9,105 (inactive),102 (inactive)
CCCCCC(O)C=CC=CCC=CCCCCCCC(=O)O (centres undefined),99.9,104,99.2 (inactive),94.6 (inactive)
CC(C=CC1(O)C(C)=CC(=O)CC1(C)C)=CC(=O)O (racemic),103,103,99.5 (inactive),88.1 (inactive)
NC(=O)Nc1sc(-c2ccc(F)cc2)cc1C(N)=O,75.6,60.6,96.3 (inactive),177 (active)
O=C(O)CNC(=O)C(=O)O [2-(carboxymethylamino)-2-oxoacetic acid],103,92.4,93.7 (inactive),83.7 (inactive)
CC(C)(Oc1ccc(C2CC2(Cl)Cl)cc1)C(=O)O (centres undefined) [Ciprofibrate],104,110,97.8 (inactive),98.1 (inactive)
Cc1[nH]c(C=C2C(=O)Nc3ccc(S(=O)(=O)N(C)c4cccc(Cl)c4)cc32)c(C)c1C(=O)N1CCN(C)CC1 [Met Kinase Inhibitor],81.6,59.6,92 (inactive),149 (active)
CC(C)CC(NC(=O)C(Cc1c[nH]c2ccccc12)NC(=O)C(Cc1ccc(O)cc1)NC(=O)C(CO)NC(=O)C(Cc1c[nH]c2ccccc12)NC(=O)C(Cc1cnc[nH]1)NC(=O)C1CCC(=O)N1)C(=O)NC(CCCN=C(N)N)C(=O)N1CCCC1C(=O)NCC(N)=O (centres undefined) [Triptorelin],107,89.6,97.7 (inactive),103 (inactive)
"Cl.c1ccc(C2CCCC2NC2=NCCCCCCCCCCC2)cc1 (centres undefined) [MDL 12,330A hydrochloride]",105,109,85.7 (inactive),88.1 (inactive)
NC1CCN(c2nc3c(cc2F)c(=O)c(C(=O)O)cn3-c2ccc(F)cc2F)C1 (centres undefined) [Tosufloxacin],106,102,105 (inactive),104 (inactive)
NC(CO)(CO)CO.O=C(c1ccccc1)c1ccc2n1CCC2C(=O)O (centres undefined) [Ketorolac tris salt],101,111,94.5 (inactive),94.1 (inactive)
CCCCn1c(=O)c2c(ncn2CC(C)=O)n(CCCC)c1=O [Denbufylline],103,112,87.3 (inactive),106 (inactive)
CCCCCCCCCCCCCCCCCC(=O)NCC(COP(=O)([O-])OCC[N+](C)(C)C)OCC (racemic) [rac-2-Ethoxy-3-octadecanamido-1-propylphosphocholine],39,54.4,183 (active),153 (active)
Cc1cc(F)c(Nc2ncnc3cc(OCc4ccccc4)ccc23)cc1O.Cl,91.6,105,94.5 (inactive),138 (inactive)
Cn1cc(C=C2C(=O)Nc3cccnc32)c2ccccc21,89.7 and 101,104 and 96,96 (inactive) and 95.3 (inactive),161 (active) and 98.5 (inactive)
O=c1cc(-c2cccc3c2Sc2ccccc2S3)oc(N2CCOCC2)c1 [ATM Kinase Inhibitor],89.5,109,98.4 (inactive),113 (inactive)
Cc1cc(C2CCCCC2)n(O)c(=O)c1.NCCO [Ciclopirox ethanolamine],78.7,58.8,93.2 (inactive),102 (inactive)
CC[n+]1c(C=CN(C)c2ccccc2)n(-c2ccccc2)c2ccc(-c3nc4ccccc4s3)cc21.[I-] [Akt Inhibitor IV],38.7,21.3,148 (active),66.5 (inactive)
"CCCCCC=CCC1OC1CC=CCC=CCCCC(=O)O (centres undefined) [11,12-Epoxyeicosatrienoic acid]",104,110,93.8 (inactive),97.7 (inactive)
